The source of these data is PubChem BioAssay AID624504 (Sanford-Burnham Center for Chemical Genomics, 2012).

Out of some 5,000 compounds screened, about 3,900 (78%) were called active. The set was probably picked from earlier hits. Not all results are given here. Values without a mark were called inactive. Rule as the data show it: active = inhibition above about 22%; inactive = the rest.

A word on the inhibition: it is the relative decrease from the control value, in per cent.

The nature of this test: fluorescence retest of MPTP screen hits in isolated mitochondria, single concentration (AID 624504).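 Also: 0% = DMSO vehicle and 100% = positive control.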 The settings on record: membrane potential, Rhodamine 123 fluorescence, at 10 µM, stronger effect = higher value.
Take `CCOC(=O)N1CCN(C(=O)c2ccc3c(c2)N(Cc2ccc(C)cc2)CCS3)CC1`: the inhibition is 63.9% (active).

With `Cc1oc2c(F)c(F)c(F)c(F)c2c1S(=O)(=O)Nc1cccc(C(F)(F)F)c1`, the inhibition was 83.5% (active). With `CC(C)OCCCNc1ncnc2c1[nH]c1ccc(F)cc12` the figure was 110% (active); with `COc1ccc(Br)cc1C(=O)NC(=S)Nc1cc(-c2nc3ccccc3[nH]2)ccc1C`, 51% (active); with `S=C(Nc1cccc(Cl)c1)Nc1ccc2cn[nH]c2c1`, 92.7% (active). Under `Cc1cccc(NC(=S)Nc2ccc(Cl)c(Cl)c2)c1` stands 90.8% (active); under `c1ccc2c(CSCc3nc4ccccc4[nH]3)cccc2c1`, 55.6% (active); under `CCCCOc1ccc(CSC(=N)N)cc1[N+](=O)[O-]`, -5.28%.

For the compound `Cc1ccc2c(c1)C1CN(C)CCC1N2S(=O)(=O)c1ccc(Oc2ccc([N+](=O)[O-])cc2)cc1` (stereo unspecified), the inhibition is -16.2%. Under `O=C1c2ccccc2C2=Nc3ccccc3SC(c3ccccc3F)C12` (stereo unspecified) stands 59% (active); under `CC1(C)CC(=O)c2sc(N)nc2C1`, 1.93%. For the compound `CCCCN(CCCC)CCC(O)c1cc2c(Cl)cc(Cl)cc2c2cc(C(F)(F)F)ccc12` (stereo unspecified), the inhibition was -7.09%. Under `CN(Cc1cccnc1)C(=O)c1cc(COc2ccc3ncccc3c2)on1` stands 73% (active); under `CCNCCC(=O)N1c2ccccc2Sc2ccc(NC(=O)OCC)cc21`, -7.23%; under `Fc1ccccc1CNC(=S)Nc1ccc(Cl)cc1`, 90.7% (active). Regarding `CC1=C/C(=N\OS(=O)(=O)c2ccccc2)C=CC1=O`, the inhibition is 92.7% (active). Under `FC(F)Oc1ccc(NC(=S)NCc2ccco2)cc1Cl` stands 97.6% (active). In the case of `Cc1cccc(NC(=O)Nc2cccc(Oc3c(F)c(F)c(F)c(F)c3F)c2)c1`, the inhibition was 62.1% (active).

In the case of `O=C(Nc1ccccc1)c1ccccc1NC(=O)C(F)(F)F`, the inhibition is 85% (active). Under `Cc1nc2c(OCc3cccc(Cl)c3)cccn2c1N(C)CC1CC1` stands 107% (active). Under `Cc1c(C(=O)OC(C)C)sc(NC(=O)c2cccnc2)c1C#N` stands 82.8% (active); under `COc1ccc(Sc2ccc(NC(=O)c3cccc(Cl)c3)cc2C#N)cc1`, 77.8% (active); under `Oc1c(Cl)cc(Cl)c(Cl)c1Cc1c(O)c(Cl)cc(Cl)c1Cl`, 16.1%. Under `COc1cc(C(=O)Nc2oc(-c3ccccc3)c(-c3ccccc3)c2C#N)cc(OC)c1OC` stands 63% (active).

Consider `Cc1cc(C)c(SCCc2ccncc2)c(C)c1`, for which the inhibition was 95.5% (active).

Regarding `O=C(Nc1nc2ccc([N+](=O)[O-])cc2s1)c1ccc(S(=O)(=O)N2CCCc3ccccc32)cc1`, the inhibition was 74.7% (active). As to `CC(C)c1ccc(NC(=S)NC2CC3C=CC2C3)cc1` (stereo unspecified), the inhibition was 91% (active). Under `O=C(c1cc(-c2cccc(O)c2)on1)N1CCc2ccccc2C1` stands 33.5% (active); under `O=C(/C(=C/c1cccc(Cl)c1)c1nc2ccccc2[nH]1)c1ccccc1`, 77.4% (active). Under `Cc1ccc(Sc2ccc(NC(=O)c3ccc(F)cc3)cc2C#N)cc1` stands 99.4% (active); under `S=C(NCC1COc2ccccc2O1)Nc1ccc(Br)cc1` (stereo unspecified), 93.1% (active); under `CCCc1nc2c(c(=O)c3ccccc3n2C)c(=O)n1C1CCCCCC1`, 19.4%.

As to `Cc1nc(CNS(=O)(=O)c2ccc(Oc3ccccc3)cc2)cs1`, the inhibition is 88.2% (active).

`O=C(Nc1ccc(C2CC2(Cl)Cl)cc1)c1cccc([N+](=O)[O-])c1` (stereo unspecified): the inhibition was 78.1% (active). With `c1ccc2c(c1)C(=NC1CCCCC1)NC2=NC1CCCCC1`, the inhibition is 92.1% (active). In the case of `CCc1ccc(NC(=O)Nc2ccncc2)cc1`, the inhibition is 71.8% (active). With `CCC(C)N1C(=O)S/C(=C/c2ccc(Sc3nc4ccccc4[nH]3)o2)C1=O` (stereo unspecified) the figure was 91.4% (active); with `CCN1/C(=C\c2ccc3ccccc3[n+]2CC)Sc2cc(C)ccc21`, 96.3% (active). For the compound `COC(=O)c1ccc(NC(=O)c2ccccc2NS(=O)(=O)c2ccccc2)cc1`, the inhibition is 93.2% (active).

On to `O=C(c1ccc(N2CCCC2=O)cc1)N1CCN(c2ccc(C(F)(F)F)cc2[N+](=O)[O-])CC1`, for which the inhibition was 76% (active). With `Cc1onc(-c2ccccc2)c1C(=O)NNC(=S)NC(=O)c1ccc(F)cc1` the figure was 2.46%; with `CS(=O)(=O)N(CC(=O)Nc1ccc(Cl)c(Cl)c1)C1CCCCC1`, 82.4% (active). For the compound `COc1cc(NS(=O)(=O)c2ccc(NC(C)=O)cc2)cc(OC)c1`, the inhibition was 47.9% (active).

Take `N#Cc1c(-c2cccs2)nc(SCC(=O)c2ccc(Br)cc2)[nH]c1=O`: the inhibition is 61.2% (active). Consider `CC(C)c1ccccc1OCC(O)CN(CC(O)COc1cccc2ccccc12)C(C)C` (stereo unspecified), for which the inhibition was 4.85%. `O=C(Nc1cccc(C(F)(F)F)c1)c1ccc(N2CCNCC2)c([N+](=O)[O-])c1`: the inhibition was -27%. As to `O=C(Cc1ccc(-n2c(=O)[nH]c3ccccc3c2=O)cc1)N1CCN(c2cccc(Cl)c2)CC1`, the inhibition was 49.8% (active). Consider `O=C(NC(Nc1nc2ccc([N+](=O)[O-])cc2s1)(C(F)(F)F)C(F)(F)F)c1ccccc1`, for which the inhibition was 81.4% (active). With `Cc1nc2c(OCc3ccc(Cl)cc3)cccn2c1N(C)Cc1cccs1` the figure was 106% (active).

As for `O=C(Nc1nnc(S(=O)(=O)N2CCCCCC2)s1)c1cccc(Br)c1`, the inhibition is 99.7% (active).

For the compound `S=C(Nc1cccc(Cl)c1)Nc1ccc2c(c1)OCCO2`, the inhibition is 100% (active). Under `CCCCOC(=O)CNc1nnc(SCC(=O)OCC)[nH]c1=O` stands -7.97%; under `Cc1ccc(S(=O)(=O)N(CC(=O)Nc2cccc([N+](=O)[O-])c2)Cc2ccc(Cl)cc2)cc1`, 88.5% (active). With `O=C(Nc1cccc(Cl)c1)Nc1ccccc1NS(=O)(=O)c1cccs1` the figure was 89.6% (active); with `O=C(Nc1nnc(SCc2ccc(Cl)cc2Cl)s1)C1COc2ccccc2O1` (stereo unspecified), 72.7% (active).

In the case of `O=C(CCN1C(=O)/C(=C/c2cccs2)SC1=S)NNC(=O)c1cccc(O)c1`, the inhibition is 49% (active). As for `CCc1cc2c(NC3CCCC3)ncnc2s1`, the inhibition is 59.8% (active). In the case of `N=c1n(Cc2ccc(Cl)cc2)c2ccccc2n1CC(O)c1ccco1` (stereo unspecified), the inhibition was 4.39%. With `N#Cc1ccc(C(=O)Nc2nc(-c3cccs3)c(C(=O)C(F)(F)F)s2)cc1`, the inhibition was 109% (active).

As to `O=C(N/N=C/c1ccc(O)c(O)c1)C1c2ccccc2Oc2ccccc21`, the inhibition was -9.84%.

`FC(F)(F)COc1nc(N2CCCCC2)nc(N2CCNCC2)n1`: the inhibition was -11.8%.
